Results taken from PubChem BioAssay (NCI).
The panel holds about 83,000 compounds, 20% with a hit somewhere; the sample as a whole holds those more often.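 Activity criterion: percent growth below 10, measured after cells in 96-well plates were exposed to a single compound concentration for 48 hours.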 Active and inactive are the calls of the source.

Each molecule was assayed on SF-295 CNS (assay: NCI-60 one-dose screen, 48 h (100 = growth as untreated, 0 = no growth, -100 = all killed)). Details: 10 µM.

**Q.** How did the growth turn out when CC1=C(COCCOC(=O)c2ccc(S(=O)(=O)F)cc2)C2=C(C)C3(CC3)[C@@](C)(O)C(=O)C2=C1 was run?
**A.** -11.8% (active)

**Q.** How did the growth turn out when CC[C@]12C=CCN3CC[C@@]4(c5ccc(OC)cc5N(C)[C@H]4[C@@](O)(C(=O)OC)[C@@H]1OC(=O)CCCC[P+](c1ccc(OC)cc1)(c1ccc(OC)cc1)c1ccc(OC)cc1)[C@@H]32 was run?
**A.** -93.6% (active)

**Q.** CC1=C(CCC=NNC(N)=O)C2=C(C)C3(CC3)[C@@](C)(O)C(=O)C2=C1 was tested. Which growth did it give?
**A.** 1.93% (active)

**Q.** With CC[C@@]12CC(C(=O)OC)=C3Nc4cc5c(cc4[C@@]34CCN(C[C@H]3O[C@H]31)[C@@H]24)[C@@H]1[C@H](O5)[C@@H](O)[C@@]2(CC)CC(C(=O)OC)=C3Nc4cc(OC)ccc4[C@@]34CCN1[C@@H]24 as the molecule, how does the growth read?
**A.** 0.382% (active)

**Q.** How did the growth turn out when CCOP(=O)(CC(F)(F)C(F)(F)F)OCC was run?
**A.** 97.7% (inactive)

**Q.** With CC1=C2C(=C[C@@](C)(COP(=O)(Oc3ccccc3)Oc3ccccc3)[C@@H]2O)C(=O)[C@@](C)(O)C12CC2 as the molecule, how does the growth read?
**A.** -59% (active)

**Q.** CC(=O)Oc1ccccc1C(=O)NC([Se])=NC1CCCCC1 was tested. Which growth did it give?
**A.** -8.45% (active)

**Q.** C[C@H]1[C@H](OC(=O)CCC(=O)N(CCCc2cn(-c3ccc(CN4CCOCC4)cc3)nn2)CCNc2ccnc3cc(Cl)ccc23)O[C@@H]2OC3(C)CC[C@H]4[C@H](C)CC[C@@H]1[C@@]24OO3 was tested. Which growth did it give?
**A.** -2.37% (active)

**Q.** How did the growth turn out when O=C(/C=C/c1ccc(Cl)cc1)c1nc2ccccc2n1Cc1ccc(F)cc1 was run?
**A.** 50.7% (inactive)

**Q.** Which growth does the source give for CC1=C(CCC=O)C2=C(C)C3(CC3)[C@@](C)(O)C(=O)C2=C1 here?
**A.** -64.3% (active)

**Q.** O=C(NC([Se])=NC1CCCCC1)c1ccc2c(c1)OCO2 was tested. Which growth did it give?
**A.** 6.53% (active)

**Q.** With C[C@H]1[C@H](OC(=O)CCC(=O)N(CCCc2cn(-c3ccc(C#N)cc3)nn2)CCNc2ccnc3cc(Cl)ccc23)O[C@@H]2OC3(C)CC[C@H]4[C@H](C)CC[C@@H]1[C@@]24OO3 as the molecule, how does the growth read?
**A.** 53.8% (inactive)

**Q.** How did the growth turn out when C[C@H]1[C@@H](Oc2ccc(-c3cn(-c4ccnc5cc(Cl)ccc45)nn3)cc2)O[C@@H]2OC3(C)CC[C@H]4[C@H](C)CC[C@@H]1[C@@]24OO3 was run?
**A.** 37.6% (inactive)

**Q.** How did the growth turn out when COc1ccc(/C=C/C(=O)c2nc3ccccc3n2Cc2ccc(Br)cc2)cc1 was run?
**A.** 81.9% (inactive)

**Q.** How did the growth turn out when COC(=O)CCn1c(-c2ccc(-n3cc(-c4ccc(O[C@H]5O[C@@H]6OC7(C)CC[C@H]8[C@H](C)CC[C@@H]([C@H]5C)[C@@]68OO7)cc4)nn3)cc2)nc2ccccc21 was run?
**A.** 21.1% (inactive)

**Q.** C[C@H]1[C@H](OC(=O)CCC(=O)N(CCCc2cn(-c3ccc([N+](=O)[O-])cc3)nn2)CCNc2ccnc3cc(Cl)ccc23)O[C@@H]2OC3(C)CC[C@H]4[C@H](C)CC[C@@H]1[C@@]24OO3 was tested. Which growth did it give?
**A.** 46.1% (inactive)
